HEK293 cAMP cs: raises cAMP in parental HEK293 cells, TSHR agonist counter-screen; AID 938; Potency, µM (top dose mostly 57.1 µM), usual class: activators; 73,000 tested, 2.5% active; parental HEK293 CNG cAMP sensor, membrane potential fluorescence; note: nearly all actives have a fitted effect of over 55% in size
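Parental HEK 293 cells stably expressing a modified CNG channel (no TSHR) report cAMP rise as membrane depolarization. Membrane potential dye with 100 uM RO 20-1724 was loaded for 60 min at room temperature, then compound added for 30 min; fluorescence read at 590 nm.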
TSHR ag: agonists of human thyroid stimulating hormone receptor; P16473; Potency, µM (top dose mostly 57.1 µM), actives largely listed as activators; HEK293-CNG-TSHR cells (CNG channel as cAMP sensor), membrane potential dye, cAMP; AID 926; 73,000 tested, 0.48% active; active = well fitted activation curve with a large enough effect in the main read-out, with a control signal flat, not every such curve was filed as active; inconclusive = small, poorly fitted or top-dose-only effect, or a change in a side signal; inactive = no such curve, though single readings can be large or run the other way; reference of the percent scale not stated here;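 note: the control signal comes from parental cells without the receptor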
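cAMP rise detected as CNG-channel membrane depolarization by fluorescent dye (emission 590 nm), 30 min after compound, following 60 min dye loading containing 100 uM RO 20-1724 at room temperature. Cells: TSHR/CNG HEK 293, with parental CNG HEK 293 as control.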
Pol III holo inh: DNA polymerase III holoenzyme inhibition | reconstituted DNA polymerase III holoenzyme replication, biochemical | Potency, µM (series often up to 57.1 µM) | 71,000 tested, 0.25% active
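Reconstituted *E. coli* holoenzyme (0.35 nM Pol III, 1 nM beta, 154 nM SSB, 2 nM primase) was preincubated with compound for 15 min at RT. Synthesis on 1.4 nM ssM13Gori ran 35 min, then was stopped with PicoGreen/EDTA and read as dsDNA fluorescence.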
TsaE inh: displaces an ADP probe from E. coli YjeE (TsaE); P0AF67; purified YjeE enzyme, qHTS inhibition assay; Potency, µM; 71,000 tested, 0.05% active
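Fluorescence polarization of a BODIPY Texas Red–ADP probe (2 uM) bound to purified YjeE (10 uM) was read after 15 min room-temperature incubation with compounds. Loss of polarization marks inhibitors; ADP serves as titrated control.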
BRCT PPI red: inhibitors of human BRCA1 BRCT-phosphoprotein interaction (red fluorophore) | BRCT-phosphopeptide binding, red fluorescence polarization | 75,000 tested, 0.03% active | Potency, µM (titrated, usually from 76.9 µM), most hits filed as inhibitors | P38398
Target sequence (P38398 whole entry, looked up): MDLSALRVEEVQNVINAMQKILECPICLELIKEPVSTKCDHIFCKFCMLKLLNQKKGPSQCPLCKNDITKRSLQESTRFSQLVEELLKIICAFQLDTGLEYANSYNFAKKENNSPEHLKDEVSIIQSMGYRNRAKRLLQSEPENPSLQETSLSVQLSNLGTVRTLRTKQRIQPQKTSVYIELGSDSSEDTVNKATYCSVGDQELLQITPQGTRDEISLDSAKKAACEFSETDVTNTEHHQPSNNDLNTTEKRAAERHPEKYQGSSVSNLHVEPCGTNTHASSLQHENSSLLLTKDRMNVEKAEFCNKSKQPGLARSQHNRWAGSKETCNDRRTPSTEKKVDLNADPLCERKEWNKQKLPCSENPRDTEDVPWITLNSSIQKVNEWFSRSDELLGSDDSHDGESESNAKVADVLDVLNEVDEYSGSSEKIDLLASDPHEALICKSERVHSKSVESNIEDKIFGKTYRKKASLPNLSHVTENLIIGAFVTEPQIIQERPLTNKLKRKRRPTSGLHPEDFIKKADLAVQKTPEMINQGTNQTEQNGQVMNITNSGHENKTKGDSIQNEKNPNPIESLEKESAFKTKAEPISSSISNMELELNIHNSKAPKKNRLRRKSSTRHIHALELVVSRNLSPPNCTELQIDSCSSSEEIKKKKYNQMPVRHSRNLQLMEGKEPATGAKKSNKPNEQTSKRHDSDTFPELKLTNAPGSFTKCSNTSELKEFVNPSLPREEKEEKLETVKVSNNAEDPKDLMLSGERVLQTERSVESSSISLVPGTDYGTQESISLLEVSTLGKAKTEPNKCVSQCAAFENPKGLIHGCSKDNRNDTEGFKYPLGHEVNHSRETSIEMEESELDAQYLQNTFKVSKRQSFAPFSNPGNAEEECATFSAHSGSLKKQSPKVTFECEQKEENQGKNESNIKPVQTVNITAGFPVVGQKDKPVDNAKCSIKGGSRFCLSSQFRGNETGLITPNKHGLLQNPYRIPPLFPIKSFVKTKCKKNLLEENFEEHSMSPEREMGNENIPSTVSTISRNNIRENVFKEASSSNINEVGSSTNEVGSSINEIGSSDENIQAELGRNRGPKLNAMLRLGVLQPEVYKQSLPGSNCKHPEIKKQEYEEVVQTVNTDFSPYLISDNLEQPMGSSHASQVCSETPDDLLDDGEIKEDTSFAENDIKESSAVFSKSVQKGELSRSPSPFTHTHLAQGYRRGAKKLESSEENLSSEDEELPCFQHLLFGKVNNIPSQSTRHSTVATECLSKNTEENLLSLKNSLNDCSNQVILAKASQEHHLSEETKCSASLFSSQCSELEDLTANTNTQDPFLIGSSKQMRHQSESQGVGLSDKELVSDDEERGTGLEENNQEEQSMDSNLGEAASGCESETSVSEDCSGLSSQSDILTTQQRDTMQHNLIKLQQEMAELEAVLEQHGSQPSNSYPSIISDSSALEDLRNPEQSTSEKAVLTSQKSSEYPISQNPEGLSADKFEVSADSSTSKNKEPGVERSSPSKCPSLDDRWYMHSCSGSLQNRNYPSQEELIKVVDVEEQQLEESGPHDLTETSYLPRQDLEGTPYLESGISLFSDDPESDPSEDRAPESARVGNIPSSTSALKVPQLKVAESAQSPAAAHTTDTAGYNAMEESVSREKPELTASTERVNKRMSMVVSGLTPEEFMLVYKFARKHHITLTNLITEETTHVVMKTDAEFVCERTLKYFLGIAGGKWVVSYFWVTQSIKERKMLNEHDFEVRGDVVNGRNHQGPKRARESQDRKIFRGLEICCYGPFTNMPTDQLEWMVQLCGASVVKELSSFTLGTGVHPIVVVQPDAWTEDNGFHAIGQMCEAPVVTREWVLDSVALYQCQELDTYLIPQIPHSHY
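Rhodamine-labelled pBACH1 10-mer (100 nM) bound to BRCT domain (100 nM) at pH 7.3; compounds incubated 12 min room temperature, polarization read. Free peptide defines full inhibition; unlabelled decapeptide titrated as control.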
BRCT PPI green: BRCA1 BRCT-phosphoprotein interaction inhibition. Potency, µM (titrated, usually from 76.9 µM), usual class: inhibitors. BRCA1 BRCT-phosphopeptide binding, green fluorescence polarization. 75,000 tested, 0.05% active
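Compounds were incubated for 12 min at room temperature with a complex of 100 nM fluorescein-tagged pBACH1 decapeptide and 250 nM His-tagged BRCT protein. Buffer was phosphate pH 7.3 with EDTA, DTT and Tween 20. Disruption of binding lowers the polarization signal.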
Hits are given with their value; [ ] = dose if it differs, or a comment. An excerpt weighted towards active compounds, which were near 3.2% of everything screened. Unless noted, calls come from the whole dose curve; as a rule, active = well fitted curve in the direction sought with a large enough effect; inconclusive = small, poorly fitted or top-dose-only effect, or another doubt; inactive = no such curve, though single readings can be large; an effect the other way counts as inactive or inconclusive.

What do the screens show for `CC(C)(C)NC(=O)c1ccccc1-c1nc(-c2ccccc2Cl)no1`?
HEK293 cAMP cs: 16µM; TSHR ag: inconclusive; Pol III holo inh: inactive; TsaE inh: inactive; BRCT PPI red: inactive; BRCT PPI green: inactive

How did CCC(Sc1nc2ccccc2s1)C(=O)Nc1nnc(C)s1 (configuration not stated) do in these assays?
HEK293 cAMP cs: 20µM; TSHR ag: inconclusive; Pol III holo inh: inactive; TsaE inh: inactive; BRCT PPI red: inactive; BRCT PPI green: inactive

Results for CCOC(=O)N1CCN(S(=O)(=O)c2cc(OCC)ccc2OCC)CC1 ?
HEK293 cAMP cs: inactive; TSHR ag: inactive; Pol III holo inh: inactive; TsaE inh: inactive; BRCT PPI red: inactive; BRCT PPI green: inactive

How did Nc1nnnn1NCc1cccc(OCc2ccccc2)c1 do in these assays?
HEK293 cAMP cs: inactive; TSHR ag: inactive; Pol III holo inh: inactive; TsaE inh: inactive; BRCT PPI red: inactive; BRCT PPI green: inactive

What do the screens show for `COc1cccc(-c2nnn(CC(=O)NC3CCCC3)n2)c1OC`?
HEK293 cAMP cs: inactive; TSHR ag: inactive; Pol III holo inh: inactive; TsaE inh: inactive; BRCT PPI red: inactive; BRCT PPI green: inactive

Results for COC(=O)[C@@]1(Cc2ccc(F)cc2)[C@H]2c3cc(C(=O)N(C)C)n(Cc4cccc5ccccc45)c3C[C@H]2CN1C(=O)c1ccccc1 ?
HEK293 cAMP cs: 16µM; TSHR ag: inconclusive; Pol III holo inh: inactive; TsaE inh: inactive; BRCT PPI red: inactive; BRCT PPI green: inactive

What do the screens show for `CCOC(=O)c1ccccc1NC(=O)CSc1nnc(COc2ccccc2C)n1C`?
HEK293 cAMP cs: 16µM; TSHR ag: inconclusive; Pol III holo inh: inactive; TsaE inh: inactive; BRCT PPI red: inactive; BRCT PPI green: inactive

How did COc1ccc(Cn2c(=O)oc3ccc(C)cc32)cc1OC do in these assays?
HEK293 cAMP cs: inactive; Pol III holo inh: inactive; TsaE inh: inactive; BRCT PPI red: inactive; BRCT PPI green: inactive

How did CN(Cc1ccccc1)Cc1nc2c(c(=O)n(C)c(=O)n2C)n1CCc1ccccc1 do in these assays?
HEK293 cAMP cs: 13µM; TSHR ag: inconclusive; Pol III holo inh: inactive; TsaE inh: inactive; BRCT PPI red: inactive; BRCT PPI green: inactive

Results for Fc1ccc(-c2nnc3sc(C4COc5ccccc5O4)nn23)cc1 (configuration not stated) ?
HEK293 cAMP cs: 25µM; TSHR ag: inconclusive; Pol III holo inh: inactive; TsaE inh: inactive; BRCT PPI red: inactive; BRCT PPI green: inactive

How did CC[C@H](NC(C)C)[C@H](O)c1ccc(O)c(O)c1 do in these assays?
HEK293 cAMP cs: 0.25µM; TSHR ag: inconclusive; Pol III holo inh: inactive; TsaE inh: inactive; BRCT PPI red: inactive; BRCT PPI green: inactive

What do the screens show for `O=C1CCC(=O)N1CN(C(=O)c1ccco1)c1ccccc1`?
HEK293 cAMP cs: inactive; TSHR ag: inactive; Pol III holo inh: inactive; TsaE inh: inactive; BRCT PPI red: inactive; BRCT PPI green: inactive

Results for Clc1ccc(-c2nnc(-c3ccccc3)o2)c(Cl)c1 ?
HEK293 cAMP cs: 32µM; TSHR ag: inconclusive; Pol III holo inh: inactive; TsaE inh: inactive; BRCT PPI red: inactive; BRCT PPI green: inactive

How did Cc1ccc(C(=O)CSc2nnc(COc3cccc(C)c3)o2)cc1 do in these assays?
HEK293 cAMP cs: inconclusive; TSHR ag: inconclusive; Pol III holo inh: inactive; TsaE inh: inactive; BRCT PPI red: inactive; BRCT PPI green: inactive

What do the screens show for `O=C(O)CC[P+](c1ccccc1)(c1ccccc1)c1ccccc1`?
HEK293 cAMP cs: 3.2µM; TSHR ag: inconclusive; Pol III holo inh: inactive[11.4 µM]; TsaE inh: inactive; BRCT PPI red: inactive[15.4 µM]; BRCT PPI green: inactive[15.4 µM]

What do the screens show for `OC1(c2ccc3c(c2)OCO3)CCN(Cc2ccccn2)CC1`?
HEK293 cAMP cs: inactive; TSHR ag: inactive; Pol III holo inh: inactive; TsaE inh: inactive; BRCT PPI red: inactive; BRCT PPI green: inactive

What do the screens show for `CC(=O)Nc1ccc(C2C(C)CCC3C(=O)N4C(CCC(C)[C@@H]4c4ccc(NC(C)=O)cc4)C(=O)N32)cc1` (some centres not stated)?
HEK293 cAMP cs: inactive[11.4 µM]; TSHR ag: inactive[11.4 µM]; BRCT PPI red: inactive[15.4 µM]; BRCT PPI green: inactive[15.4 µM]

Results for COc1ccc(C(c2nnnn2C2CCCC2)N2CCc3ccccc3C2)cc1OC (configuration not stated) ?
HEK293 cAMP cs: 7.9µM; TSHR ag: inconclusive; Pol III holo inh: inactive; TsaE inh: inactive; BRCT PPI red: inactive; BRCT PPI green: inactive

Results for Cc1ccccc1CS(=O)(=O)Cc1ccc(C(=O)NCCCN2CCCC2=O)o1 ?
HEK293 cAMP cs: 4µM; TSHR ag: inconclusive; Pol III holo inh: inactive; TsaE inh: inactive; BRCT PPI red: inactive; BRCT PPI green: inactive

Results for CCCC(=O)Nc1ccc(N2CCN(C(=O)CCC)CC2)cc1 ?
HEK293 cAMP cs: inactive; TSHR ag: inactive; Pol III holo inh: inactive; TsaE inh: inactive; BRCT PPI red: inactive; BRCT PPI green: inactive

Results for Cc1cc(C)n(-c2nc(NCC3CCCO3)c3c4c(sc3n2)COC(C)(C)C4)n1 (configuration not stated) ?
HEK293 cAMP cs: 25µM; TSHR ag: inconclusive; Pol III holo inh: inactive; TsaE inh: inactive; BRCT PPI red: inactive; BRCT PPI green: inactive

What do the screens show for `CCc1cccc(NC(=O)CN2C(=O)NC3(CCCCCCC3)C2=O)c1`?
HEK293 cAMP cs: inactive; TSHR ag: 13µM; Pol III holo inh: inactive; TsaE inh: inactive; BRCT PPI red: inactive; BRCT PPI green: inactive

What do the screens show for `Nc1nc(Cl)nc2c1ncn2[C@@H]1O[C@@H](CO)[C@@H](O)[C@H]1O`?
HEK293 cAMP cs: 7.9µM; TSHR ag: inconclusive; Pol III holo inh: inactive; TsaE inh: inactive; BRCT PPI red: inactive; BRCT PPI green: inactive

What do the screens show for `CCNc1ccc(S(=O)(=O)C(F)(F)F)cc1NC(=O)C12CCC(CC1)C2`?
HEK293 cAMP cs: 16µM; TSHR ag: inconclusive; Pol III holo inh: inactive; TsaE inh: inactive; BRCT PPI red: inactive; BRCT PPI green: inactive

Results for Cc1ccc(Nc2nc(N3CCOCC3)c3ccccc3n2)cc1 ?
HEK293 cAMP cs: inactive; TSHR ag: inactive; Pol III holo inh: inactive; TsaE inh: inactive; BRCT PPI red: inactive; BRCT PPI green: inactive

How did Cc1cnc(NC(=O)CSc2nnc(Cc3ccccc3)n2C)s1 do in these assays?
HEK293 cAMP cs: inactive; TSHR ag: inactive; Pol III holo inh: inactive; TsaE inh: inactive; BRCT PPI red: inactive; BRCT PPI green: inactive

How did COc1cccc(NC(=O)c2ccccc2-c2nc(-c3cccc(C)c3)no2)c1 do in these assays?
HEK293 cAMP cs: 16µM; TSHR ag: inconclusive; Pol III holo inh: inactive; TsaE inh: inactive; BRCT PPI red: inactive; BRCT PPI green: inactive

Compound activity from PubChem.
